# Data: PubChem BioAssay (NCATS)
# Results filed as inconclusive are left out. Active and inactive are the calls of the source. Unless noted, calls come from the whole dose curve; as a rule, active = well fitted cell-killing curve with a large enough effect; inconclusive = small, poorly fitted or top-dose-only effect; inactive = flat fitted curve, though single readings scatter.
# Columns and labels:
# [1] = Cell Viability - LYMP2-021 (AID 974); note: % is set by controls: 0 for no effect and ±100 for the full control effect; nearly all actives have a fitted effect of over 55% in size
# Method in brief: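 AC50 values come from Hill-equation fits to CellTiter-Glo luminescence (ATP content), read after 24 hour compound exposure at 37 C of 2500 LYMP2-021 lymphoblastoid cells/well; tetraoctylammonium bromide as positive control.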
# [2] = Cell Viability - LYMP2-023 (AID 975);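 note: cellular ATP measured by luciferase luminescence as viability proxy; plate controls were DMSO only for no effect and 92 µM tetraoctylammonium bromide control for full effect; nearly all actives have a fitted effect of over 55% in size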
# Method in brief: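 Intracellular ATP, read by CellTiter-Glo luminescence, reports viability after 24 hr compound exposure at 37 C. 2500 lymphoblastoid cells/well (LYMP2-023) seeded 5 hr beforehand; Hill fits give AC50; positive control tetraoctylammonium bromide.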
# [3] = Cell Viability - LYMP2-025 (AID 976);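 note: plate controls were DMSO only for no effect and tetraoctylammonium bromide control for full effect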
# Method in brief: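 Cytotoxicity read as loss of intracellular ATP (luciferase luminescence) after 24 h compound treatment at 37 C. Uses LYMP2-025 lymphoblastoid cells in 1536-well format; Hill-equation modelling gives AC50; tetraoctylammonium bromide as positive control.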
# [4] = Cell Viability - LYMP2-002 (AID 977);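 note: plate controls were DMSO only for no effect and 92 µM tetraoctylammonium bromide for full effect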
# Method in brief: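 Human lymphoblastoid cells (2500/well) in complete medium were preincubated 5 hr at 37 C, then exposed to compounds for 24 hr at 37 C. Intracellular ATP was read by CellTiter-Glo luminescence; AC50 came from Hill-equation concentration-response fits.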
# [5] = Cell Viability - LYMP2-006 (AID 978); note: % is set by controls: 0 for no effect and ±100 for the full control effect; nearly all actives have a fitted effect of over 60% in size
# Method in brief: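 qHTS, 1536-well; 2500 cells/well, 5 hr 37 C; cpd 24 hr 37 C; CellTiter-Glo 30 min RT; luminescence. Tetraoctylammonium bromide pos. ctrl. AC50 via Hill eqn.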
# [6] = Cell Viability - LYMP2-007 (AID 979);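 note: cells exposed to compound for 24 h before reading; 0% = DMSO only and the negative end = 92 µM tetraoctylammonium bromide; nearly all actives have a fitted effect of over 60% in size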
# Method in brief: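 AC50 values come from Hill-equation fits of luminescent intracellular ATP (CellTiter-Glo, 30 min, room temperature) following 24 h compound exposure at 37 C. Cells: LYMP2-007 lymphoblastoid line, 2500 per well, in complete culture medium.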
# [7] = Cell Viability - LYMP2-008 (AID 980); note: % is set by controls: 0 for no effect and ±100 for the full control effect; nearly all actives have a fitted effect of over 60% in size
# Method in brief: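 Cytotoxicity determined from ATP-dependent luciferase luminescence (CellTiter-Glo) following 24 h compound exposure of human lymphoblastoid LYMP2-008 cells at 37 C. Concentration-response data fitted to the Hill equation to give AC50.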
# [8] = Cell Viability - LYMP2-010 (AID 981); note: % is set by controls: 0 for no effect and ±100 for the full control effect; nearly all actives have a fitted effect of over 55% in size
# Method in brief: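 CellTiter-Glo ATP luminescence measured cytotoxicity after 24 h compound exposure at 37 C. LYMP2-010 cells were seeded at 2500/well, with tetraoctylammonium bromide as control; concentration-response curves gave AC50 values by the Hill equation.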
# [9] = Cell Viability - LYMP2-012 (AID 982);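 note: cellular ATP by luciferase luminescence where a drop means cytotoxicity; cells exposed to compound for one day before reading; 0% = DMSO only and full loss = 92 µM tetraoctylammonium bromide; nearly all actives have a fitted effect of over 55% in size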
# [10] = Cell Viability - LYMP2-014 (AID 983);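 note: plate controls were DMSO only for no effect and 92 µM tetraoctylammonium bromide for full effect; nearly all actives have a fitted effect of over 50% in size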
# Method in brief: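 Intracellular ATP loss, read by luciferase luminescence, measures acute cytotoxicity after 24 h compound exposure of lymphoblastoid LYMP2-014 cells (2500/well, 37 C). Concentration-response data fitted to the Hill equation for AC50.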
# [11] = Cell Viability - LYMP2-016 (AID 984)
# Method in brief: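 qHTS, 1536-well: 2500 LYMP2-016 cells/well, 5 hr 37 C, compound added, 24 hr 37 C, CellTiter-Glo 30 min RT, luminescence. Tetraoctylammonium bromide positive control. AC50 via Hill fit.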
# [12] = Cell Viability - LYMP2-018 (AID 985);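 note: plate controls were DMSO only for no effect and tetraoctylammonium bromide at 92 µM for full effect; nearly all actives have a fitted effect of over 50% in size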
# Method in brief: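 Viability read as CellTiter-Glo luminescence (cellular ATP) after 24 hr compound exposure at 37 C of 2500 LYMP2-018 lymphoblastoid cells/well, pre-plated 5 hr. Hill-equation modelling gave AC50.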
# [13] = Cell Viability - LYMP2-020 (AID 986)
# Method in brief: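 Cytotoxicity in qHTS format: luminescent ATP readout from CellTiter-Glo after 24 h compound exposure at 37 C in complete medium. LYMP2-020 lymphoblastoid cells were seeded at 2500/well; concentration-response data fitted to the Hill equation for AC50.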
# [14] = Cell Viability - LYMP2-022 (AID 987)
# Method in brief: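 Cytotoxicity read as decreased cellular ATP (CellTiter-Glo luminescence, 30 min room temperature) after 24 hours compound exposure of 2500 lymphoblastoid LYMP2-022 cells/well at 37 C. Concentration-response data fitted with standard Hill equation for AC50.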
# [15] = Cell Viability - LYMP2-024 (AID 988);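 note: plate controls were DMSO only for no effect and 92 µM tetraoctylammonium bromide for full effect; nearly all actives have a fitted effect of over 60% in size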
# Method in brief: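 Cytotoxicity was taken as a decrease in ATP (CellTiter-Glo luminescence) after 24 hr compound exposure at 37 C of LYMP2-024 lymphoblastoid cells, 2500 cells/well. Concentration-response data were fitted to the Hill equation to give AC50.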
# [16] = Cell Viability - LYMP2-026 (AID 989); note: % is set by controls: 0 for no effect and ±100 for the full control effect; nearly all actives have a fitted effect of over 50% in size
# Method in brief: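 Cytotoxicity read as ATP-dependent luminescence (CellTiter-Glo, 30 min room temperature) after 24 h compound treatment at 37 C. LYMP2-026 lymphoblastoid line seeded at 2500 cells/well; AC50 derived by standard Hill equation.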
# [17] = Cell Viability - LYMP1-002 - Assay at 24 hr (AID 993); note: % is set by controls: 0 for no effect and ±100 for the full control effect
# Method in brief: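 qHTS cytotoxicity at 24 h: CellTiter-Glo ATP luminescence in lymphoblastoid line LYMP1-002 incubated with compound at 37 °C. Concentration-response modeled with the Hill equation for AC50; tetraoctylammonium bromide served as positive control.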
# [18] = Cell Viability - LYMP1-002 - Assay at 40 hr (AID 994)
# Method in brief: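 Cytotoxicity was read as loss of cellular ATP (CellTiter-Glo luminescence) after 40 hr compound exposure at 37 C of 2500 LYMP1-002 lymphoblastoid cells per well. Concentration-response data were fitted with the standard Hill equation to give AC50.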
# [19] = qHTS profiling of the MIPE4 collection as inhibitors of Plasmodium falciparum (3D7) proliferation (AID 743344; call rule not given here;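 note: scaled between DMSO vehicle wells and 0.29 µM artemisinin as full inhibition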); details: P. falciparum 3D7 in erythrocytes, SYBR Green DNA fluorescence, 72 h; at 5.51 µM (top of the series) unless noted
# Method in brief: (§1)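 Parasite DNA was quantified by SYBR Green I fluorescence (ex 485, em 535 nm) after overnight lysis in saponin/Triton buffer at room temperature. Cultures at 0.3% parasitemia and 2.5% hematocrit were first exposed to compound for 72 h at 37 C; signals were normalised to artemisinin (0.29 uM) and vehicle wells.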
# [20] = qHTS profiling of the MIPE4 collection as inhibitors of Plasmodium falciparum (DD2) proliferation (AID 743345; call rule not given here); details: P. falciparum Dd2 in erythrocytes, SYBR Green DNA, 72 h; at 5.51 µM (top of the series) unless noted
# Method in brief: as §1
Structure (SMILES),outcome [1],outcome [2],outcome [3],outcome [4],outcome [5],outcome [6],outcome [7],outcome [8],outcome [9],outcome [10],outcome [11],outcome [12],outcome [13],outcome [14],outcome [15],outcome [16],outcome [17],outcome [18],"parasite growth, % of DMSO control [19]","parasite growth remaining, % of DMSO control (lower = more inhibition) [20]"
CN(C)CCOC(c1ccccc1)c1ccccc1 (tested in a mixture with another compound),inactive,inactive,inactive,inactive,inactive,inactive,inactive,inactive,inactive,inactive,inactive,inactive,inactive,inactive,inactive,inactive,inactive,inactive,–,–
CC1CC2C3CCC4=CC(=O)C=C[C@@]4(C)[C@]3(F)C(O)C[C@]2(C)[C@]1(O)C(=O)CO (stereo not given in full),–,–,–,–,–,–,–,–,–,–,–,–,–,–,–,–,–,–,31.9% [at 28.5 µM],90.9% [at 28.5 µM]
